Reference: PubChem BioAssay (NCATS)
Active and inactive are the calls of the source. Calls come from the whole dose curve; as a rule, active = well fitted activation curve with a large enough effect; inconclusive = small, poorly fitted or top-dose-only effect; inactive = flat fitted curve, though single readings scatter.

assay: Cellular Toxicity (caspase-3) HepG2 (AID 654); conditions: HepG2 caspase-3 activation, luminescence, 0% = DMSO only, 100% = tamoxifen; series mostly up to 92.2 µM; caspase-3 activation: at the top concentration;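 note: cells exposed to compound for 16 hours before reading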
Text: NIH Chemical Genomics Center [NCGC]
NIH Molecular Libraries Screening Centers Network [MLSCN]
National Institutes of Environmental Health Sciences [NIEHS]
National Toxicology Program [NTP]
We have developed a 1536-well cell-based assay for quantitative high throughput screening (qHTS) against a number of cell lines to determine in vitro caspase 3/7 of small molecules. This particular assay uses the HepG2 cell line which is derived from human hepatocellular carcinoma.
NCGC Assay Protocol Summary:
The Caspase-Glo 3/7 assay (Promega) is a homogeneous method to measure caspase-3 and caspase-7 activities in cultured cells. The quantitation of caspase 3/7 activity is based on the cleavage of a peptide-aminoluciferin substrate. After caspase cleaves the substrate the free aminoluciferin is liberated and serves as the substrate of luciferase, which generates the light. The luminescent signal is proportional to amount of caspase 3/7 activity present.
Using the Caspase-Glo 3/7 assay, the amount of caspase 3/7 activity was measured in the HepG2 cell line with complete culture medium following compound treatment for 16 hours. The assay was performed in opaque white 1536-well plates. In the screen, tamoxifen and doxorubicin were used as positive controls. Library compounds were measured for their ability to cause the activation of caspase 3/7 in the cell line, as reflected by an increase in luminescence signal, in a concentration-dependent manner. Data were normalized to the controls for basal activity (DMSO only) and 100% stimulation (100 uM tamoxifen). AC50 values were determined from concentration-response data modeled with the standard Hill equation.
qHTS protocol for caspase 3/7 assay in HepG2 cells
[Step] [Parameter] [Value] [Description]
1. Reagent; 5 uL; 1500 HepG2 cells/well
2. Time; 5 hr; 37 °C incubation
4. Controls; 23 nL; Tamoxifen 0.23 uM to 100 uM & Doxorubicin 7.0 pM to 100 uM
5. Time; 16 hr; 37 °C incubation
6. Reagent; 5 uL; Caspase-Glo 3/7 reagent
7. Time; 20 min; Room Temperature
8. Detection; Luminescence; Viewlux plate reader
Keywords: caspase 3/7, apoptosis, HepG2 cell line, luminescence, NTPHTS, NTPHTS_NCGC, NIEHS, EPA, DSSTox, MLSMR, MLSCN, NIH Roadmap, qHTS, NCGC

SMILES | caspase-3 activation
CN=C=O | -0.324% (inactive)
Oc1ccc(Cl)c(Cl)c1Cl | 0.142% (inactive)
Oc1cc(Cl)c(Cl)c(Cl)c1Cl | 2% (inactive)
[O-][Cl+]O | -0.155% (inactive)
CN(C)c1ccc(N(C)C)cc1 | -0.283% (inactive)
O=C(Cl)c1ccccc1F | 0.0103% (inactive)
Nc1ccc([N+](=O)[O-])cc1[N+](=O)[O-] | 0.221% (inactive)
NC1CCC(CC2CCC(N)CC2)CC1 (stereo not given) | -0.448% (inactive)
COC(C)(C)C | -0.143% (inactive)
O=S(=O)(Cl)c1ccccc1 | -0.133% (inactive)
O=Cc1ccc2c(c1)OCO2 | -0.392% (inactive)
N#CCCCCC#N | 0.632% (inactive)
OCCCCO | 0.229% (inactive)
Oc1cc(Cl)cc(Cl)c1 | -0.841% (inactive)
CCCCNC(=O)n1c(NC(=O)OC)nc2ccccc21 | -0.638% (inactive)
ClC=CCl | 0.0502% (inactive)
C(CCOCC1CO1)COCC1CO1 (stereo not given) | 0.94% (inactive)
C=CC#N | 0.891% (inactive)
Nc1ccc(-c2ccc(N)c(Cl)c2)cc1Cl | 1.94% (inactive)
C=CC(=O)OC | -0.156% (inactive)

SMILES | caspase-3 activation
CCOC(=O)CC(SP(=O)(OC)OC)C(=O)OCC (stereo not given) | -0.139% (inactive)
CN(C)C(=O)Cl | 0.715% (inactive)
Nc1ccc(Oc2ccc(N)cc2)cc1 | -0.816% (inactive)
O=[N+]([O-])c1cc(Cl)c(Cl)cc1Cl | -0.124% (inactive)
BrCC(Br)(Br)Br | 19.7% (inactive)
Cc1coc2c1CCC(C)C2 (stereo not given) | -0.546% (inactive)
CN(C)N=O | 0.0443% (inactive)
Nn1cnnc1 | 0.418% (inactive)
CC(C)[C@]12CC(=O)[C@H](C)[C@H]1C2 | 0.599% (inactive)
S=C1NCCN1 | 1.12% (inactive)
C=CCCl | 0.475% (inactive)
CC(=O)CCC(C)=O | 0.85% (inactive)
CC(C)(Cl)Cl | 0.573% (inactive)
C=COC(C)=O | 0.637% (inactive)
C=CC(=O)OCC(CC)CCCC (stereo not given) | 0.0584% (inactive)
COc1ccc(C=O)cc1 | -1.48% (inactive)
CCOP(=S)(OCC)Oc1nc(Cl)c(Cl)cc1Cl | 1.45% (inactive)
ClCC(Cl)CCl | -0.0667% (inactive)
CCN(N=O)C(N)=O | -0.155% (inactive)
Cc1cc(-c2cc(C)c(N)c(C)c2)cc(C)c1N | 1.3% (inactive)
